Compound activity (PubChem)
PAFAH1B3 inh: PAFAH1B3 enzyme inhibitors, primary screen, biochemical, fluorescence polarization, human; Platelet-activating factor acetylhydrolase IB subunit alpha1 (Homo sapiens), Q15102; inhibition, % at 3.39 µM; 340,000 tested, 0.28% active; recombinant PAFAH1B3, FP-rhodamine probe;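 active = inhibition above the screen-wide average of all tested compounds plus 3 SD, cut at about 25% in these data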;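 note: 0% = enzyme with DMSO only and 100% = wells lacking PAFAH1B3 protein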
PAFAH2 FP inh: PAFAH2 enzyme inhibitors, primary screen, biochemical, fluorescence polarization, human. Platelet-activating factor acetylhydrolase 2, cytoplasmic (Homo sapiens), Q99487. recombinant PAFAH2, FP-rhodamine activity probe. inhibition, % at 3.39 µM. 340,000 tested, 0.99% active. AID 492956, 2010;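 active = inhibition above the mean over all tested compounds plus 3 SD, cut at about 30% in these data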;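 note: inhibitors block probe labeling of enzyme so polarization drops; 0% = enzyme with DMSO and 100% = wells lacking PAFAH2 protein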
pPAFAH inh: pPAFAH enzyme inhibitors, primary screen, biochemical, fluorescence polarization, human | inhibition, % at 3.39 µM | recombinant pPAFAH, FP-rhodamine probe fluorescence polarization | AID 463082, 2010 | Platelet-activating factor acetylhydrolase (Homo sapiens), Q13093 | 330,000 tested, 1.5% active;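 active = inhibition above the mean inhibition across the screen plus 3 SD, cut at about 25% in these data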;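 note: inhibitors block binding of the rhodamine activity-based probe so polarization drops; 0% = enzyme with DMSO and 100% = wells lacking pPAFAH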
Target sequence (Q13093 whole entry, looked up): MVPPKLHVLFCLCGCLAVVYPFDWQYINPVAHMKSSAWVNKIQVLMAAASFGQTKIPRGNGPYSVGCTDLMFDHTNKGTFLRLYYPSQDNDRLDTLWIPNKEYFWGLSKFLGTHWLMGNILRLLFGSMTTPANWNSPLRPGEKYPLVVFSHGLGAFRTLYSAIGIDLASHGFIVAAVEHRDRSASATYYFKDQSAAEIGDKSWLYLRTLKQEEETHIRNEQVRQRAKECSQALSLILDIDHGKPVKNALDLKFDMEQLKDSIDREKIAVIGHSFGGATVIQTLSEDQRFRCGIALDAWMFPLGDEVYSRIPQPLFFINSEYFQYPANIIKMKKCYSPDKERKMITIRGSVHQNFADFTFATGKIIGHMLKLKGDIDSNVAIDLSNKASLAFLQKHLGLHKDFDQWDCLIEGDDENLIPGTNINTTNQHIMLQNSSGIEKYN
Fam108B counter: mouse Fam108B serine hydrolase inhibitors, primary screen, counter-screen for RBBP9 inhibitor project, biochemical, fluorescence polarization; 300,000 tested, 0.33% active; inhibition, % at 9.51 µM; recombinant Fam108B, FP-Rh probe fluorescence polarization;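 active = inhibition above the screen mean inhibition plus 3 SD, computed separately per campaign, cut at about 18% in these data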;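 note: inhibitors lower polarization as less probe binds the enzyme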
PAFAH1B2 inh: PAFAH1B2 enzyme inhibitors, primary screen, biochemical, fluorescence polarization, human; Platelet-activating factor acetylhydrolase IB subunit alpha2 (Homo sapiens), P68402; recombinant PAFAH1B2, FP-rhodamine activity probe; inhibition, % at 3.39 µM; 340,000 tested, 1.2% active;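 active = inhibition above the mean of all tested compounds plus 3 SD, cut at about 24% in these data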;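 note: 0% = enzyme with DMSO and 100% = wells lacking PAFAH1B2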
Target sequence (P68402 whole entry, looked up): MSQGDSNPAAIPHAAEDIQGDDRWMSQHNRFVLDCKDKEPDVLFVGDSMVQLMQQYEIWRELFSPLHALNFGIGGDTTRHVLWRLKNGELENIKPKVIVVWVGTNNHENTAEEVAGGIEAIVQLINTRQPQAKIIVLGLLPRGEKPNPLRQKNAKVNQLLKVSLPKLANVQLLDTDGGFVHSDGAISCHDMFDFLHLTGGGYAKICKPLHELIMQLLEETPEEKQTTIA
PME-1 primary: PME-1 inhibitors via competitive probe labeling, primary screen, biochemical, fluorescence polarization, FP-Rh probe, HTS; recombinant PME-1; Protein phosphatase methylesterase 1 (Homo sapiens), Q9Y570; inhibition, % at 5.9 µM; 320,000 tested, 0.53% active;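 active = inhibition above the campaign mean of all compounds plus 3 SD, cut at about 26% in these data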;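 note: competitive labeling of PME-1 active site by serine hydrolase directed probe; 0% = PME-1 with DMSO and 100% = wells lacking PME-1 enzyme; inhibitors block probe labeling so polarization falls and inhibition rises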
pPAFAH FP conf: pPAFAH (PLA2G7) enzyme inhibitors, confirmation, biochemical, fluorescence polarization, human; shares compounds with pPAFAH inh; recombinant pPAFAH, FP-Rh probe fluorescence polarization; inhibition, % at 3.39 µM; 2,300 tested, 72% active; AID 463230, 2010;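 active = mean inhibition of the triplicate above the hit cutoff set for the earlier primary screen, cut at about 25% in these data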;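 note: 0% = enzyme with DMSO and 100% = wells lacking pPAFAH enzyme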
* hit, by the source's call. Only some compounds are listed: those with a hit (about 2.8% of all), similar ones and a draw of the others.

CN(c1ccccc1)S(=O)(=O)c1cccc(C(=O)NCCc2ccc(O)c(O)c2)c1 was read as PAFAH1B3 inh 7, PAFAH2 FP inh 8, pPAFAH inh 37*, Fam108B counter -1, PAFAH1B2 inh 1, PME-1 primary 4 and pPAFAH FP conf 43*.
Screening O=C(COC(=O)c1ccc2[nH]c3c(c2c1)CCCC3)Nc1ccccc1 returned PAFAH1B3 inh -2, PAFAH2 FP inh 77*, pPAFAH inh 43*, Fam108B counter 2, PAFAH1B2 inh 3, PME-1 primary 8 and pPAFAH FP conf 41*.
O=C(Nc1ccc(Oc2ccccc2)cc1)C1CCN(c2c3c(nc4ncnn24)CCC3)CC1 was read as PAFAH1B3 inh -10, PAFAH2 FP inh -1, pPAFAH inh 76*, Fam108B counter -1, PAFAH1B2 inh 1, PME-1 primary -1 and pPAFAH FP conf 75*.
For CCc1cc(=O)oc2cc(C)c(CN3CCCC3)c(O)c12 the results were PAFAH1B3 inh -4, PAFAH2 FP inh 23, pPAFAH inh 64*, Fam108B counter -7, PAFAH1B2 inh 2, PME-1 primary -8 and pPAFAH FP conf 21.
Screening CC(C)=C(NC(=O)c1ccccc1)C(=O)NCCc1nc2ccccc2[nH]1 returned PAFAH1B3 inh 12, PAFAH2 FP inh 8, pPAFAH inh 2, Fam108B counter 0, PAFAH1B2 inh 2 and PME-1 primary -3.
Screening COc1ccc(CC(=O)OCC(=O)Nc2cccc(C(C)=O)c2)cc1OC returned PAFAH1B3 inh 10, PAFAH2 FP inh 11 and PAFAH1B2 inh 2.
Screening COc1ccc(CCC(C)N(C)Cc2ccccc2)cc1 (centres undefined) returned PAFAH1B3 inh 4, PAFAH2 FP inh 1, pPAFAH inh 1, Fam108B counter 1, PAFAH1B2 inh 4 and PME-1 primary 0.
Cc1cc(C)nc(N2CCC(C(=O)NNC(=O)c3ccc(Cl)cc3)CC2)n1 was read as PAFAH1B3 inh 1, PAFAH2 FP inh 0, pPAFAH inh 2, Fam108B counter -2, PAFAH1B2 inh 2 and PME-1 primary -5.
For CC(C)(C)[C@H]1COC(=O)CC/C=C\C[C@@H](CC(=O)N(CCO)Cc2ccccc2)C(=O)N1 the results were PAFAH1B3 inh 8, PAFAH2 FP inh -2, pPAFAH inh -2 and PAFAH1B2 inh 0.
`O=C(CSc1nc2cc([N+](=O)[O-])ccc2n1-c1ccccc1)NCc1ccc2c(c1)OCO2` gave PAFAH1B3 inh 4, PAFAH2 FP inh 3, pPAFAH inh 44*, Fam108B counter 0, PAFAH1B2 inh -6, PME-1 primary -1 and pPAFAH FP conf 37*.
CCCSc1nnc(NC(=O)c2ccco2)s1 was read as PAFAH1B3 inh 8, PAFAH2 FP inh 4, pPAFAH inh 1, Fam108B counter 2, PAFAH1B2 inh 5 and PME-1 primary 0.
Nc1ncnc2c1c(-c1ccc(Oc3ccccc3)cc1)cn2C1CCCC1 was read as PAFAH1B3 inh 4, PAFAH2 FP inh -3, pPAFAH inh 39*, Fam108B counter 0, PAFAH1B2 inh -7, PME-1 primary -6 and pPAFAH FP conf 38*.
For Cc1ccc(S(=O)(=O)N(C)C)cc1NC(=O)CN1C(=O)NC(Cc2ccccc2)C1=O (centres undefined) the results were PAFAH1B3 inh -2, PAFAH2 FP inh -3, pPAFAH inh 42*, Fam108B counter 1, PAFAH1B2 inh 2, PME-1 primary 0 and pPAFAH FP conf -3.
`CC(OC(=O)c1ccccn1)C(=O)Nc1ccc2c(c1)OCCO2` (centres undefined) gave PAFAH1B3 inh 2, PAFAH2 FP inh -4, pPAFAH inh 48*, PAFAH1B2 inh 0, PME-1 primary 3 and pPAFAH FP conf 4.
Screening CCOC(=O)C(C(=O)OCC)c1cc(Br)c2noc3c2c1C(=O)c1ccccc1-3 returned PAFAH1B3 inh 22, PAFAH2 FP inh 28, pPAFAH inh 70*, Fam108B counter 7, PAFAH1B2 inh 7, PME-1 primary 23 and pPAFAH FP conf 11.
Screening Cc1nc2scc(-c3ccccc3)c2c(=O)n1N returned PAFAH1B3 inh 7, PAFAH2 FP inh 1, pPAFAH inh 4, Fam108B counter -3, PAFAH1B2 inh -3 and PME-1 primary -6.
C=CCSC1=N/C(=C\C=C\c2ccco2)C(=O)S1 was read as PAFAH1B3 inh 13, PAFAH2 FP inh 33*, pPAFAH inh 61*, Fam108B counter 16, PAFAH1B2 inh 6, PME-1 primary 2 and pPAFAH FP conf 18.
`Cc1sc2ncn(CC(=O)NCc3ccco3)c(=O)c2c1-c1ccc(F)cc1` gave PAFAH1B3 inh 1, PAFAH2 FP inh -2, pPAFAH inh 17, Fam108B counter -4, PAFAH1B2 inh -3 and PME-1 primary 1.
`COc1ccccc1NS(=O)(=O)c1cc(NC(=O)c2cccs2)ccc1N1CCCC1` gave PAFAH1B3 inh -3, PAFAH2 FP inh -33, pPAFAH inh -1, Fam108B counter 7, PAFAH1B2 inh -6 and PME-1 primary -14.
Screening O=C1CN(S(=O)(=O)c2ccccc2)CCN1 returned PAFAH1B3 inh 4, PAFAH2 FP inh -1, pPAFAH inh 3 and PAFAH1B2 inh 2.
For O=C(O)c1cccc2c(-c3ccccc3)c(-c3ccccc3)[nH]c12 the results were PAFAH1B3 inh -2, PAFAH2 FP inh -4, pPAFAH inh 52*, Fam108B counter 6, PAFAH1B2 inh 48*, PME-1 primary 8 and pPAFAH FP conf 46*.
Screening CCOC(=O)N1CCC(NC(=O)CC2C(=O)NCCN2Cc2ccccc2F)CC1 (centres undefined) returned PAFAH1B3 inh 9, PAFAH2 FP inh 4, pPAFAH inh 49*, Fam108B counter 1, PAFAH1B2 inh 2, PME-1 primary 7 and pPAFAH FP conf 6.
Screening CNCc1ccccc1Sc1cccc(O)c1 returned PAFAH1B3 inh -2, PAFAH2 FP inh -2, pPAFAH inh 5, Fam108B counter 0, PAFAH1B2 inh 4 and PME-1 primary -2.
COc1ccc(CCNC(=O)c2cc(-c3ccco3)nc3ccccc23)cc1 was read as pPAFAH inh 36*, Fam108B counter 4, PME-1 primary 3 and pPAFAH FP conf 15.
